High-throughput results deposited in PubChem by National Center for Advancing Translational Sciences (NCATS).
A selection: hits, their analogues and other compounds. The true share with any hit is near 7.7%.
HCMV inh = inhibitors of human cytomegalovirus; HFF cells, HCMV-luciferase reporter, 72 h; stronger effect = lower value; activity change, negative = inhibition, % at 57.5 µM; 410,000 tested, 4.5% active; in the data active means activity change below about -60%; inconclusive means no clear call, values can overlap the other calls; inactive means above about -39%
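Inhibition of viral replication was scored as loss of reporter luminescence in HFFs infected with HCMV-luciferase (MOI 1 PFU/cell) for 72 h; compounds tested at 2 doses, normalized to buffer and Salinomycin controls.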
Sm TGR inh = S. mansoni TGR enzyme inhibition | Q962Y6 | purified TGR, DTNB reduction, TNB absorbance 405 nm | Potency, µM (series often up to 114 µM), hits mostly inhibitors | 360,000 tested, 3% active | AID 485364; further: nearly all actives have a fitted effect of over 60% in size
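First, TGR (20 nM dispensed) and NADPH were mixed with compound. Second, a 15 min room-temperature incubation followed. Third, further NADPH and then DTNB were added to start the reaction. Finally, TNB absorbance was monitored kinetically.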
FMDV antiviral = blocks foot and mouth disease virus; AID 1159524; 410,000 tested, 1.2% active; FMDV antiviral cell-based qHTS; Potency, µM (titrated, usually from 57.9 µM), hits mostly inhibitors; calls by dose curve; tested in HEK293T cells; further: read-out not given here; nearly all actives have a fitted effect of over 45% in size
FBPA Giardia inh = blocks Giardia fructose-bisphosphate aldolase activity | 290,000 tested, 0.71% active | A8B2U2 | Potency, µM (top dose mostly 59.6 µM), most hits filed as inhibitors | purified Giardia FBPA; further: nearly all actives have a fitted effect of over 55% in size
Target sequence (A8B2U2 whole entry, looked up): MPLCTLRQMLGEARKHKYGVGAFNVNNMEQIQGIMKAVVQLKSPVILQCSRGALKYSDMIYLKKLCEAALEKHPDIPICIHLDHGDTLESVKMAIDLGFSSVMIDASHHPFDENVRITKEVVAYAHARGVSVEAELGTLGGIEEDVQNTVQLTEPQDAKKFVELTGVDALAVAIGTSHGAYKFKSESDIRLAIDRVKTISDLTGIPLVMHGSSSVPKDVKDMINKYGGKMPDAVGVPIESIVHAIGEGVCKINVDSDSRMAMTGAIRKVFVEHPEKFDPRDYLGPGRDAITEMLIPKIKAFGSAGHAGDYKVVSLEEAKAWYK
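40 nM FBPA preincubated 10 min at RT with compound (up to 57.5 uM final), then substrate plus GAPDH/TPI/NAD/arsenate coupling and diaphorase/resazurin added. Fluorescence read after 20 min at RT, 525/598 nm.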
RE007 growth inh = less growth of the S. pombe RE007 Vpr strain. S. pombe RE007 Vpr strain, BacTiter-Glo ATP luminescence, 24 h. Potency, µM (highest dose often 92.2 µM), actives largely listed as inhibitors. 360,000 tested, 0.21% active. AID 651644; active means well fitted falling curve with a large enough effect; inconclusive means small, poorly fitted or top-dose-only effect; inactive means no such curve, though single readings can be large or run the other way; further: nearly all actives have a fitted effect of over 50% in size
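Fission yeast strain RE007, carrying one chromosomally integrated HIV-1 vpr copy, was seeded at OD 0.01 in PMG+AL medium with 23 nL pinned compound. After 24 h at 30 °C and 99% humidity, viability was read by BacTiter-Glo luminescence.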
Tb PYK inh = blocks Trypanosoma brucei pyruvate kinase; AID 624173; Q57TT1; 410,000 tested, 0.12% active; TbPYK enzyme, Kinase-Glo Plus ATP luminescence, 45 min; Potency, µM (doses to about 76.8 µM), most hits filed as inhibitors; further: nearly all actives have a fitted effect of over 50% in size
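T. brucei PYK with substrate was exposed to pin-transferred compounds across a concentration series, then started with 130 uM ADP (final). After 45 min at room temperature, Kinase-Glo Plus luminescence was read, normalized and curve-fitted.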
Numbers stand for hits; i = inactive; ? = inconclusive; nt = no result shown; ! = not active in a repeat; [ ] = remark or other dose. Unless noted, the call rests on the fitted dose curve; in most records, active means well fitted curve in the direction sought with a large enough effect; inconclusive means small, poorly fitted or top-dose-only effect, or another doubt; inactive means no such curve, though single readings can be large; an effect the other way counts as inactive or inconclusive.

SMILES	HCMV inh	Sm TGR inh	FMDV antiviral	FBPA Giardia inh	RE007 growth inh	Tb PYK inh
O=C(N/N=C/c1ccc([N+](=O)[O-])s1)c1ccccc1	?	i	?	i	i	i
COc1ccccc1-c1nnc(Sc2nc([N+](=O)[O-])nn2C)o1	-75	?	28µM	i	i	i
COc1ccc(OC)c(S(=O)(=O)CC(=O)c2cc3ccccc3oc2=O)c1	i	nt	nt	nt	nt	nt
C#CCOCCOCCOCCNc1nc(N2CCN(C(=O)CCCCCCCCCCNC(=O)[C@@H]([C@H](C)O)n3cc(C)nn3)CC2)nc(N2CCN(C(=O)CCCCCCCCCCNC(=O)[C@@H]([C@H](C)O)n3cc(C)nn3)CC2)n1	-74.1	i	i	nt	i	i
O=C(Nc1cccc(C(=O)O)c1)/C(=C\c1ccccc1)NC(=O)c1ccccc1	?	i	i	i	i	i
Cc1cc(N2CCN(C(=O)c3ccco3)CC2)nc(-c2ccccc2)n1	i	45µM	i	i	i	i
COc1cc(C(=O)N2CCc3c([nH]c4ccccc34)C2c2ccc(C)cc2)cc(OC)c1OC (stereo not given)	i	i	i	nt	nt	i
CC(C)Oc1ccc(C2c3c(oc4ccccc4c3=O)C(=O)N2CCCN2CCOCC2)cc1 (stereo not given)	i	40µM	i	i	i	i
COc1cccc(C2=C(C(C)=O)Sc3nncn3N2C(C)=O)c1	?	?	i	nt	nt	i
Cc1ccc(C)c(/C(O)=C2\C(=O)C(=O)N(CCCN3CCOCC3)C2c2cccnc2)c1 (stereo not given)	i	28µM	i	i	i	i
COC(=O)c1cc(=O)c(O)c2c(O)c(O)ccc2c1	nt	nt	i	5µM	nt	nt
CC(C)C[C@H](NC(=O)c1ccc(NCc2cnc[nH]2)cc1-c1cccc2ccccc12)C(=O)O	nt	nt	nt	i	nt	nt
COc1cc2c(cc1OC)CN(C(=O)c1ccc(Br)o1)CC2	i	40µM	i	i	i	i
COc1ccccc1OCC(=O)Nc1cc(Cl)ccc1Oc1ccccc1	i	i	i	i	i	i
Cc1c(Cl)cccc1NC(=O)C(=O)NCCc1csc(-c2cccc(F)c2)n1	i	i	i	nt	nt	i
CC(=O)OC(C)C1C2=C(C(=O)CC1(C)O)C(=O)c1c(ccc(-c3ccc4c(c3O)C(=O)C3=C(C4=O)C(C(C)OC(C)=O)C(C)(O)CC3=O)c1O)C2=O (stereo not given)	-68	nt	18µM	nt	i	i
CN(C)c1ccc(/C=C/c2ccc3c4ccccc4ccc3[n+]2-c2ccccc2)cc1	-99	?	13µM	i	28µM	?
O=C(CN1C(=O)CCSc2ccc(S(=O)(=O)N3CCCC3)cc21)Nc1cccc(Cl)c1	i	i	i	nt	nt	i
COc1ccc(C2CC(c3ccccc3)Oc3ccc(OC)cc32)cc1 (stereo not given)	nt	nt	nt	i	nt	nt
COC(=O)C1=C(O)/C(=C\c2ccc(CNS(=O)(=O)c3ccccc3)o2)N=C1C	i	40µM	i	?	i	i
CCC(=O)N1CCN(c2ccnc3cc(Cl)ccc23)CC1	?	i	i	i	i	i
O=C(NCc1ccccc1)/C(=C/c1ccco1)NC(=O)c1ccco1	i	i	i	i	i	i
O=C(CSc1ncc(-c2ccccc2)[nH]1)Nc1ccccc1	?	i	i	i	i	i
Cc1cccc(C(=O)N[C@H](C(=O)Nc2nnc(C3CC3)s2)C(C)C)c1	i	i	i	i	i	i
Cc1ccc(-n2ncc3c(SCc4ccccn4)ncnc32)c(C)c1	-101	i	?	i	i	i
SMILES	HCMV inh	Sm TGR inh	FMDV antiviral	FBPA Giardia inh	RE007 growth inh	Tb PYK inh
CCOc1ccc(Oc2ccc(Cl)cc2NC(=O)CCNC(C)=O)cc1	-66	i	i	i	i	i
C[n+]1ccccc1/C=C/c1c(F)cccc1F	?	13µM	i	?	i	i
O=C1NC(c2cccc3ccccc23)Nc2ccc(Cl)cc21 (stereo not given)	-73	nt	i	nt	i	i
CCOC(=O)/C=C(\C)Sc1cc(=O)oc2ccccc12	i	22µM	i	i	i	i
Cc1cccc(OS(=O)(=O)NC(=O)OCC2CCCN3CCCCC23)c1 (stereo not given)	i	i	32µM	i	i	i
Cc1cccc(C(=O)NNC(=O)c2ccc(F)cc2)c1	i	7.94µM	i	i	i	i
CNc1ccc2nc3ccccc3[n+](C)c2c1	-101	6.3µM	i	i	?	?
O=c1oc(CCO)cc2ccccc12	i	nt	i	nt	i	i
O=C(NCCc1ccc(O)c(O)c1)C1COc2ccccc2O1 (stereo not given)	?	4.5µM	i	i	i	?
CCCCNc1c(-c2ccc(OC)c(SC(C)CC)c2)nc2ccc(C)cn12 (stereo not given)	-63!	nt	32µM	nt	?	i
CC(C)(C)c1ccc(NC(=O)N2CCCN(c3ccc([N+](=O)[O-])cn3)CC2)cc1	-73	i	32µM	i	i	i
Cc1ccc(CCNC(=O)c2cc3c(-c4ccccc4F)nn(C)c3s2)cc1	i	i	i	nt	nt	i
O=C1CC(N2CCC(c3nc4ccccc4[nH]3)CC2)C(=O)N1c1cccc(F)c1 (stereo not given)	i	?	i	i	40µM	i
c1cncc(-c2nc(NCC3CCCO3)c3ccccc3n2)c1 (stereo not given)	nt	i	i	i	i	i
Clc1ccc(Cl)c(OCCCCN2CCNCC2)c1	i	i	i	i	i	i
CO[C@H]1[C@H](NC(=O)c2ccsc2)c2ccccc2C12CCN(Cc1cccn1-c1ccccn1)CC2	nt	nt	i	nt	nt	nt
COc1ccc2[nH]c3c(c2c1)CCN(C(=O)c1cccc(Cl)c1)C3c1ccc(F)cc1 (stereo not given)	-73	i	i	nt	nt	i
Cc1nnnn1/C(=C\c1ccccc1)C(=O)OCC(=O)Nc1cccc(S(=O)(=O)N(C)C)c1	-61.2	?	14.1µM	nt	i	i
O=C(Cn1cnc2ccccc21)N/N=C/C(Br)=C/c1ccccc1	-66.3	i	?	i	i	i
CC(C)(C)c1ccc(CN2CCN([C@H](c3ccccc3)c3ccc(Cl)cc3)CC2)cc1	nt	nt	nt	nt	nt	i
O=C(NCCCN1CCN(c2ccccc2)CC1)c1nnc(Cc2c(F)cccc2Cl)o1	i	i	i	nt	nt	i
C=CCn1c(CNC(=O)c2ccco2)nnc1SCC(=O)c1ccc(F)cc1	i	i	i	i	i	i
CCCCCCCCCCCCCCCC[N+](C)(C)Cc1ccc(F)cc1	-89	nt	i	nt	?	i
C/C(=N\Nc1nc(-c2ccccn2)nc2ccccc12)c1ccc(F)cc1	nt	i	i	i	i	i
CCc1nnc(SCc2nc(-c3ccccc3Cl)oc2C)c2cc3sc(C)cc3n12	i	i	i	nt	nt	i
CC1CCCN(C(=O)c2ccc([N+](=O)[O-])o2)C1 (stereo not given)	i	i	i	i	i	i
O=[N+]([O-])c1nn(-c2ccc3c(c2)OCCO3)n(O)c1=NCCCO	i	i	i	i	i	i
CS/C(Nc1cc(Cl)ccc1Cl)=C(/C#N)C(=O)c1ccco1	i	i	?	i	i	32µM
